PMC4336329 (PLoS ONE, 2015)
Out of some 310,000 compounds screened, about 14,000 (4.5%) showed an effect of 50% or more. The effect is printed as a negative number. This is one part of a sample in which strong results are shown more often than they occur.

Biological target: human ether-à-go-go-related gene (hERG) potassium channel (human, UniProt Q12809)
Test: primary screen, population patch clamp on CHO cells stably expressing hERG; higher = less effect of the substance
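Note: peak tail current of the secondary pulse compared with the same well before compound.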

Chain of human ether-à-go-go-related gene (hERG) potassium channel (Q12809 whole entry, looked up): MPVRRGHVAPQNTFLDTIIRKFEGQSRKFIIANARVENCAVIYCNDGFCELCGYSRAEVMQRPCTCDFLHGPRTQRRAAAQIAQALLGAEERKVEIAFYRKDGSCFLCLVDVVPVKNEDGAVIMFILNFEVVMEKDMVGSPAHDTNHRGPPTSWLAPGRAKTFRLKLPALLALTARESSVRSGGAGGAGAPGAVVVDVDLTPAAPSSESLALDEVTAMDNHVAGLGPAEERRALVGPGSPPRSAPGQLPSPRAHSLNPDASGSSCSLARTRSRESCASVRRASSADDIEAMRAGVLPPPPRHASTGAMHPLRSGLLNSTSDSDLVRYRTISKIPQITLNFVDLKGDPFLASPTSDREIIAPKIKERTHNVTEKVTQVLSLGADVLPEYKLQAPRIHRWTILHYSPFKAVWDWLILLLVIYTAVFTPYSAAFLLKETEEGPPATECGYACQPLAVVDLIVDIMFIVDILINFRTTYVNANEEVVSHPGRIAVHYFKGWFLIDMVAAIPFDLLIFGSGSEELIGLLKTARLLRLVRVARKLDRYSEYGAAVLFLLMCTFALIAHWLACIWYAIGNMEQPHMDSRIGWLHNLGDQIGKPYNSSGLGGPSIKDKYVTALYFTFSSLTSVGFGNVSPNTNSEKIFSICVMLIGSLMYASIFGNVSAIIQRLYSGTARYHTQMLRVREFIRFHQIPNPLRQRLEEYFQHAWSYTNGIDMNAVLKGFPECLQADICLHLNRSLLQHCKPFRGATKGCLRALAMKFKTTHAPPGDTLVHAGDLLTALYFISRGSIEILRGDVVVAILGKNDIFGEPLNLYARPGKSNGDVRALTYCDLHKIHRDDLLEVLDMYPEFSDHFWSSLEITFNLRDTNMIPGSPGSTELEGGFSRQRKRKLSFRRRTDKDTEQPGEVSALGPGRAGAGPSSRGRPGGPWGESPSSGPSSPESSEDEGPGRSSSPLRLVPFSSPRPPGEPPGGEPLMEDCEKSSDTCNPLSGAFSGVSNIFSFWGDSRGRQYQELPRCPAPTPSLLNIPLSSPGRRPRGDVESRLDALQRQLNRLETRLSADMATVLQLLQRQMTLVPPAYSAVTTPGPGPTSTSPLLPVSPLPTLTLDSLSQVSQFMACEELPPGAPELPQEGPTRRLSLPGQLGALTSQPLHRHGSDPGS

SMILES	hERG current change (%, negative = inhibition) at 10uM
Cc1ccccc1C(=O)Nc1ccc2c(c1)OCCO2	6.96%
CSCCC(NS(=O)(=O)c1ccc(C)cc1)C(=O)N1CCCC1 (stereo not drawn)	2%
Nc1cc(N)nc(SCC(=O)c2ccc3c(c2)NC(=O)CO3)n1	8.41%
O=C(Nc1ccc(F)cc1)C(c1ccccc1)N1CCN(CC(=O)N2CCOCC2)CC1 (stereo not drawn)	-52.1%
O=C(Cc1coc(-c2ccc(F)cc2)n1)Nc1ccccc1	-15.4%
CCCC1=Nc2cc(C(=O)NCCCN3CCOCC3)ccc2Sc2ccccc21	-9.32%
CCOC(=O)C1CCN(C(=O)CN(c2ccc3c(c2)OCCO3)S(C)(=O)=O)CC1	-4.03%
COc1ccc(CNCC(O)(c2ccccc2)c2ccc(F)cc2)cc1 (stereo not drawn)	-73.3%
CC1CCCCN1S(=O)(=O)c1ccc(-n2cnnn2)cc1 (stereo not drawn)	-50.1%
CN(C)c1ccnc(N(Cc2ccccc2)Cc2ccccc2)c1C#N.Cl	-6.74%
CCN(CC)C(=O)c1cnn(-c2ccccc2)c1NC(=O)c1ccco1	-12.8%
COc1ccc2c(C)c(CC(=O)N3C[C@H]4C[C@@H](C3)c3cccc(=O)n3C4)c(=O)oc2c1C	-3.48%
COc1cccc(NC(=O)c2ccc3c(c2)CCN3S(C)(=O)=O)c1	3.4%
CC1CCCN(c2ncnc3c2cnn3-c2ccccc2)C1 (stereo not drawn)	-1.2%
CCOC(=O)c1nn(-c2ccc(C)cc2)c(C)c1C(C)=O	4.57%
CCCNC(=O)N1c2ccccc2Sc2ccccc21	10.5%
Cc1nc2sc(C(c3ccccc3)N3CCN(C(=O)c4ccco4)CC3)c(O)n2n1 (stereo not drawn)	8.97%
C#CCOC(=O)c1ccccc1C(=O)O	7.07%
COCCNC(=O)CCCCCNS(=O)(=O)c1ccc(C)cc1	8.18%
CCc1c(C)nc2ncnn2c1N1CCCC(C(=O)NCCc2ccc(OC)cc2)C1 (stereo not drawn)	-19.6%
CCN1C(=O)C(=O)N(CC(=O)N(C)CC(=O)Nc2ccccc2Cl)C1=O	4.13%
COc1cccc(C(=O)N2CCN(C3CCC(c4ccccc4)CC3)CC2)c1OC.O=C(O)C(=O)O (stereo not drawn)	-10.1%
COC(=O)c1ccc2c(=O)n(CCN3CCOCC3)c(SCC(=O)Nc3ccccc3Cl)nc2c1	-33.4%
CCOC(=O)c1sc2ncn(C(CC)C(=O)OCC)c(=O)c2c1C (stereo not drawn)	1.12%
CCc1nnc(NC(=O)C(NC(=O)c2ccccc2Cl)C(C)C)s1 (stereo not drawn)	0.192%
Cc1nc2cc(NCc3ccccc3O)ccc2n1Cc1ccccc1	13.8%
Cc1ccc(S(=O)(=O)NCc2cccnc2)cc1C(=O)N1CCCC1	20.3%

SMILES	hERG current change (%, negative = inhibition) at 10uM
CCOC(=O)C1CCN(S(=O)(=O)c2cccc(-c3cn4cccc(C)c4n3)c2)CC1	-21.3%
CN1CCC(Oc2ccc(Sc3ccccc3)cc2)CC1.Cl	-67%
CNc1nc(C)nc(-n2nc(C)cc2C)n1	15.8%
O=C(CSc1nnc2ccc(-c3cccnc3)nn12)Nc1ccccc1F	-39.2%
Cc1csc(NC(=O)CSc2nnc(-c3cccs3)n2C)n1	-60.5%
CCCOc1ccc(/C=c2\sc3ncnn3c2=O)cc1	6.61%
CCN1CCN(CC(=O)Nc2nc3ccccc3s2)CC1.O=CO	-22.7%
OCC1(CCc2ccccc2)CCN(Cc2c(F)ccc(F)c2F)CC1	-36.9%
O=C(Nc1cccc(-c2cn3ccccc3n2)c1)c1cccc(Cl)c1	4.75%
CC1(C)Oc2ccc3ccc(=O)oc3c2[C@@H](O)[C@H]1O	15.5%
CS(=O)(=O)N(CC(=O)Nc1ccccc1C(=O)N1CCCC1)c1cccc([N+](=O)[O-])c1	-13.2%
O=C(c1cnn2c(C(F)F)cc(-c3ccccc3)nc12)N1CCCc2ccccc21	-3.45%
Cc1cc(=O)oc2cc(OCC(O)CN3CCN(c4ccccc4)CC3)ccc12.Cl (stereo not drawn)	-47.4%
CC1CCN(CC(O)COc2ccc(-c3ccccc3)cc2)CC1.Cl (stereo not drawn)	-81%
Cl.NC1=NC(c2cccc(Cl)c2)N(CCc2ccc(F)cc2)C(N)=N1 (stereo not drawn)	15.6%
O=C(N/N=C\c1ccc(Cl)s1)c1ccc(Cn2cccn2)o1	-57.2%
COc1ccc(C2=NN(C(=O)CSc3nc(=O)n4cc(C)ccc4n3)C(c3ccc(C)cc3)C2)cc1 (stereo not drawn)	-16.2%
O=C1CCCC2=C1C(c1ccco1)Nc1ccc(C(=O)c3ccccc3)cc1N2 (stereo not drawn)	6.94%
COc1ccc(NC(=O)c2cccc(Cn3cc(Br)c([N+](=O)[O-])n3)c2)c(C)c1	-72%
O=C(c1ccco1)N1CCN(C(=O)c2cc(-c3ccncc3)nc3ccc(Br)cc23)CC1	-72.7%
COc1ccc(/C=N/Nc2nc(-c3cccnc3)nc3ccccc23)cc1OC	-22.2%
O=C(COc1cccc(C(F)(F)F)c1)Nc1cccnc1	4.03%
Cc1cc(C)n2nc(CCc3ccccc3)nc2n1	-12.8%
CCOC(=O)C1=C(C)NC(=O)CC1c1ccccc1OC (stereo not drawn)	7.62%
CCCCN(Cc1cccs1)S(=O)(=O)c1ccc(-c2ccc(=O)[nH]n2)s1	-3.4%
CCOC(=O)C1=C(C)Nc2ccccc2N=C1NC(=O)c1cccc(S(=O)(=O)NCc2ccccc2)c1	-19.4%
Cc1cccc(OCC(=O)NCc2ccccc2)c1	13.6%
